42 compounds from PubChem BioAssay can be followed below.

Values without a mark were called inactive. Calls of active or inactive are those of the source. Rule as the data show it, unless noted: active = inhibition above about 30%; inactive = the rest.

Test [1] addresses Nuclear receptor coactivator 3 (Homo sapiens) (UniProt Q9Y6Q9). Kind of test: NCOA3 GAL4-fusion reporter inhibition – cell-based, luminescence, quadruplicate, confirmation (AID 588792;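 active = mean inhibition over 43.08%, the solvent-only control mean plus 3 SD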;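 also: 0% = DMSO treated cells and 100% = gossypol at 36 µM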). The settings on record: HEK293 GAL4-SRC3 luciferase reporter, at 3.6 µM, hits give high values.
The test system of test [2] is transactivating tegument protein VP16 (Human herpesvirus 1), Gal4-VP16 luciferase reporter. Put plainly: repression of VP16-driven luciferase reporter – cell-based, luminescence, high throughput, counter-screen for SRC3 inhibitor project (AID 588794). Conditions: mammalian cells, at 3.6 µM, hits give high values. Background: A reporter such as luciferase makes a cellular process visible.

Test [3] concerns the target Nuclear receptor coactivator 1 (Homo sapiens) (UniProt Q15788). Kind of test: NCOA1 GAL4-fusion reporter inhibition – cell-based, luminescence, quadruplicate, confirmation (AID 588820;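 active = mean inhibition above 46.68%, the untreated control wells mean plus 3 SD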;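 also: 0% = DMSO wells and 100% = gossypol 36 µM treated wells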). Conditions: HEK293 GAL4-SRC1 luciferase reporter, at 3.6 µM, hits give high values.
A short description of test [4]: repression of VP16-driven luciferase reporter – cell-based, luminescence, high throughput, counter-screen for SRC1 inhibitor project (AID 588824; in the data active = inhibition above about 25%). Conditions: cell-based VP16 transactivation luciferase luminescence; at 3.6 µM; hits give high values.

Sequence of Nuclear receptor coactivator 3 (Homo sapiens) (Q9Y6Q9 whole entry, looked up, the tested form may be a part): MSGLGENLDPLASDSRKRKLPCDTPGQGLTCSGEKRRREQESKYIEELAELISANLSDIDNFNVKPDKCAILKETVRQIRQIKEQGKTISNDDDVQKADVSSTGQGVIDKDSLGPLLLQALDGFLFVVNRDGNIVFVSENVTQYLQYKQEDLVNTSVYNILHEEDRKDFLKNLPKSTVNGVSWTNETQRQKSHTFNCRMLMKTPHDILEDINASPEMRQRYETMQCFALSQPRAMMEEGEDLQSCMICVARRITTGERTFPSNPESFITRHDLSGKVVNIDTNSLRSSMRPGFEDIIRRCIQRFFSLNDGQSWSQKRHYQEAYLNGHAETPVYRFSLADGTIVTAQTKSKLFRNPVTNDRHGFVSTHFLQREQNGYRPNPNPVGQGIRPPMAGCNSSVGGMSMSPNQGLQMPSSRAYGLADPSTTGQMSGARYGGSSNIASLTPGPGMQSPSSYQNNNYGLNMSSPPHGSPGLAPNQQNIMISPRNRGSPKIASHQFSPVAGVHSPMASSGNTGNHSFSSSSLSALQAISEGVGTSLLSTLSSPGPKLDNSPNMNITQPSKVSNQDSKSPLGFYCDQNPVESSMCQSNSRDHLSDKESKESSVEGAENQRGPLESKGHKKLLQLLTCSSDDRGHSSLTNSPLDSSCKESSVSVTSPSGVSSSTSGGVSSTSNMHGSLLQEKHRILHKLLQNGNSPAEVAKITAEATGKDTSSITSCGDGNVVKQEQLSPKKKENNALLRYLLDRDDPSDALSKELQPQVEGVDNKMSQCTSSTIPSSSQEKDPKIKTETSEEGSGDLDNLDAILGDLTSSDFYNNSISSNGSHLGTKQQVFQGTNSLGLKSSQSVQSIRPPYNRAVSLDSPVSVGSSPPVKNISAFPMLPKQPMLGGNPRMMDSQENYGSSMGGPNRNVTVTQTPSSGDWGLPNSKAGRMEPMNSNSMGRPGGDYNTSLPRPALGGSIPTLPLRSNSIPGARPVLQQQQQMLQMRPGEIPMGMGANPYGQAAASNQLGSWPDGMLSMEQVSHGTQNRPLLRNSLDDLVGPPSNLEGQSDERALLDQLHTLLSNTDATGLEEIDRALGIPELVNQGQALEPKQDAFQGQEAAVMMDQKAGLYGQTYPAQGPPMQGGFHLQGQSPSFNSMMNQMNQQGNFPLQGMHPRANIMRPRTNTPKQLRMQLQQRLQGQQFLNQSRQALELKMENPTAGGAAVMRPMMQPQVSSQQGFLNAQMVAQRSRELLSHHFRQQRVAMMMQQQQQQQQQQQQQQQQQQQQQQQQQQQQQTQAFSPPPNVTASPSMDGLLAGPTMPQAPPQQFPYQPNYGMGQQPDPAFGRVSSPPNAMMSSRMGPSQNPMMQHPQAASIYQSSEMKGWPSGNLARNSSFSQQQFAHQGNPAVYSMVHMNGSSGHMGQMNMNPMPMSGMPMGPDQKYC
Sequence of Nuclear receptor coactivator 1 (Homo sapiens) (Q15788 whole entry, looked up, the tested form may be a part): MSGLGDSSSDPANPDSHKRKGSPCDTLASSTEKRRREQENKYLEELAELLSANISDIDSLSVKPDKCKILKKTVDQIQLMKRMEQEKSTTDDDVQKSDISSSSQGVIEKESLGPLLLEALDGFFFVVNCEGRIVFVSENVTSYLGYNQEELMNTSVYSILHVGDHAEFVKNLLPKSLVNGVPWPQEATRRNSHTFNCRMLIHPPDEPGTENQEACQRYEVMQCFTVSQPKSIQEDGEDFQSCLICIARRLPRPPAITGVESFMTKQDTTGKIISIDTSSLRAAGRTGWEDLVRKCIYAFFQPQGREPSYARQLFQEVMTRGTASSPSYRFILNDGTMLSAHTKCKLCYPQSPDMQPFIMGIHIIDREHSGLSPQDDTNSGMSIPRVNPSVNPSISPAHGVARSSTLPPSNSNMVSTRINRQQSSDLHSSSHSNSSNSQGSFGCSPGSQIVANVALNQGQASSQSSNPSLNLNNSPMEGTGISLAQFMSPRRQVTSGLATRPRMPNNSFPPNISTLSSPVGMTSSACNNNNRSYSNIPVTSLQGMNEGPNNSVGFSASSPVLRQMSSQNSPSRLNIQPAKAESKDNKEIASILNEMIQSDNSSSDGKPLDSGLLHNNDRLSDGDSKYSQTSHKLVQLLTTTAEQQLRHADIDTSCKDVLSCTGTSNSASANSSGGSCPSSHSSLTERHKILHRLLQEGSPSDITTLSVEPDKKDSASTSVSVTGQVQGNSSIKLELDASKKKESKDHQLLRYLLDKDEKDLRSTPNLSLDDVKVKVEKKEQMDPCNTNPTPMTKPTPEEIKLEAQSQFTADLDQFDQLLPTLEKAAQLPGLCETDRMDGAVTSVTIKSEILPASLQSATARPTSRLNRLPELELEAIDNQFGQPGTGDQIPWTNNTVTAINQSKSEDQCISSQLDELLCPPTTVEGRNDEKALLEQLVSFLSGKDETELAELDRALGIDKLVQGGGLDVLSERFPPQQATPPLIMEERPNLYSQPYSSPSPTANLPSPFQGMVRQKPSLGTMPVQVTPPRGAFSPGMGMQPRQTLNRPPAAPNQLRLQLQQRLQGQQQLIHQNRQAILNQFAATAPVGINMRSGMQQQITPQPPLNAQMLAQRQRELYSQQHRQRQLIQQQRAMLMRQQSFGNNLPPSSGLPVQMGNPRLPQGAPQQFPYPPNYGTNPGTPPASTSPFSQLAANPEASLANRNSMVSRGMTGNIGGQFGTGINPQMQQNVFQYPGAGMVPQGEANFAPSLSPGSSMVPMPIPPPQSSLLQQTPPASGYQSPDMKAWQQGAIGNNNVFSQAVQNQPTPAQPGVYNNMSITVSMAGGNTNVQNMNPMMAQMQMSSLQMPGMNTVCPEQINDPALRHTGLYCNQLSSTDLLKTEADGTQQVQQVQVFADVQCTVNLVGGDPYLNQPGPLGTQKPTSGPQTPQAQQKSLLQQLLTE

By inhibition is commonly meant the relative decrease from the control value, in per cent. In the case of `NNC(=O)c1cnn(Cc2ccccc2)c1N`, the inhibition in test [1] was -5.29%; in test [2] it was 2.66%; in test [3], -14.9%; in test [4] it was -5.69%.
In the case of `OC1c2cc(Br)ccc2N=C2CCCN21` (stereo not drawn), the inhibition in test [1] was 44.3% (active); in test [2], 37.3% (active); in test [3], 37%; in test [4] it was 30.1% (active).
Take `CC(C)c1ccc(-c2csc3ncnc(N4CCN(C)CC4)c23)cc1`: the inhibition is 42.1% in test [1], 35.5% (active) in test [2], 42.8% in test [3] and 32.9% (active) in test [4].
Regarding `COc1ccc(-n2ncc3c(N4CCCCC4)ncnc32)cc1`, the inhibition in test [1] was 51.2% (active); in test [2], 41.7% (active); in test [3], -11.5%; in test [4], 23.9%.
The matching figures for `O=C(Nc1nc(-c2ccccc2)cs1)c1ccc2c(=O)n3c(nc2c1)CCCCC3`: 9.45%, 31.6% (active), -12% and 30.9% (active).
For the compound `O=C(CCCOc1ccc(Cl)cc1Cl)N/N=C/c1ccccc1O`, the inhibition is 26.1% in test [1], 22.3% in test [2], 29.5% in test [3] and 15.2% in test [4].
For `Cc1cn([C@@H](CCCCNC(=O)OC(C)(C)C)C(=O)NCCCCCCCCCCC(=O)N2CCN(C(=O)OC(C)(C)C)CC2)nn1`, in that order: 12.4%, 25.6%, 4.04% and 41.8% (active).
Regarding `COc1cc2c(cc1OC)C(C)N(C(=O)c1cccc([N+](=O)[O-])c1)CC2` (stereo not drawn), the inhibition in test [1] is 34%; in test [2], 23.4%; in test [3] it was 17.3%; in test [4], 22.3%.
Take `OCCNc1ncnc2ccc(Br)cc12`: the inhibition in test [1] is 21.8%; in test [2] it was 30.6% (active); in test [3] it was 29.2%; in test [4], 16.2%.
In the case of `CCCNC(=O)c1nnsc1S(=O)(=O)c1ccc(Cl)cc1`, the inhibition was 55.7% (active) in test [1], 6.39% in test [2], -64.8% in test [3] and 5.6% in test [4].
Regarding `O=C(CCl)N1N=C(c2cccs2)CC1c1ccco1` (stereo not drawn), the inhibition in test [1] is 27.7%; in test [2], 6.29%; in test [3], 18.4%; in test [4] it was 17.4%.
Consider `Cc1ccccc1-c1cc(C(=O)Nc2sc(C(=O)OC(C)C)c(C)c2C#N)c2ccccc2n1`, for which the inhibition in test [1] was 31.8%; in test [2] it was 50.9% (active); in test [3], 37.2%; in test [4], 40.9% (active).
For `Cc1ccc(S(=O)(=O)NC(CC(C)C)C(=O)NCC(c2ccco2)N2CCCCC2)cc1` (stereo not drawn), in that order: 27%, 2.93%, 32.8% and -1.82%.
As to `CC(=O)c1ccc(Nc2ncnc3ccc(Br)cc23)cc1`, the inhibition is 49.5% (active) in test [1], 39.7% (active) in test [2], 56.4% (active) in test [3] and 37.8% (active) in test [4].
As for `Cc1cc(C)c2c(N)c3ccccc3nc2n1`, the inhibition is 15.2% in test [1], 54.6% (active) in test [2], 3.44% in test [3] and 53.4% (active) in test [4].
Regarding `O=C(NC(=O)N1CCN(c2cccc(Cl)c2)CC1)c1ccccc1`, the inhibition in test [1] was 23.9%; in test [2], 43.6% (active); in test [3], 17.9%; in test [4], 41.2% (active).
As for `CN(c1ncnc(N)c1[N+](=O)[O-])C1CCS(=O)(=O)C1` (stereo not drawn), the inhibition in test [1] was 55.2% (active); in test [2], 35.7% (active); in test [3], 52.7% (active); in test [4] it was 34.1% (active).
As to `Cc1ccc(C2NC(=O)CCC2[N+](=O)[O-])cc1` (stereo not drawn), the inhibition in test [1] was -3.62%; in test [2], -1.77%; in test [3], -9.25%; in test [4], -3.26%.
As to `COC(CN(C(=O)CCl)C(C(=O)NC1CCCCC1)c1ccccc1C)OC` (stereo not drawn), the inhibition in test [1] was 53.3% (active); in test [2], 24.2%; in test [3], 26.2%; in test [4], 25.1%.
For the compound `Cc1ccc(-c2n[nH]c(=S)n2/N=C/c2ccncc2)cc1`, the inhibition was 26% in test [1], 19.3% in test [2], 37.6% in test [3] and 28.7% (active) in test [4].
On to `O=C(NN=C(c1ccccc1)c1ccccn1)c1ccccc1`, for which the inhibition in test [1] was 44.2% (active); in test [2], 42.1% (active); in test [3], 36.7%; in test [4], 43.1% (active).
On to `O=S(=O)(/C(=C\c1ccc(C(F)(F)F)cc1)c1nc2ccccc2[nH]1)c1ccccc1`, for which the inhibition is 69.8% (active) in test [1], 25.6% in test [2], -29.1% in test [3] and 42.4% (active) in test [4].
On to `COc1ccc(-c2cn[nH]c2N)c(OC)c1`, for which the inhibition in test [1] was 59.7% (active); in test [2], 50.5% (active); in test [3] it was 43.9%; in test [4] it was 41.7% (active).
Regarding `COC(=O)c1cc(Cl)cc(Cl)c1OS(=O)(=O)N(C)C`, the inhibition in test [1] is -11.6%; in test [2] it was -46.8%; in test [3], -212%; in test [4], -59.6%.
As for `Nc1ccc(Cn2ccc3c4c(N)nc(N)nc4ccc32)cc1`, the inhibition was 66.1% (active) in test [1], 32% (active) in test [2], 67.7% (active) in test [3] and 36.9% (active) in test [4].
On to `CC(C)c1ccc(/C=N/Nc2ccc(C(=O)O)cc2)cc1`, for which the inhibition in test [1] was -6.28%; in test [2], -26.7%; in test [3] it was -72.5%; in test [4], -51.3%.
Consider `O=C(Nc1cccc(S(=O)(=O)Nc2ccccc2Cl)c1)c1ccc(Cl)nc1`, for which the inhibition in test [1] is -1.42%; in test [2], 27.7%; in test [3], 5.83%; in test [4], 32.2% (active).
For the compound `COc1ccc(-n2cnc3c(sc4nccc(N(C)C)c43)c2=O)cc1`, the inhibition is 40.1% in test [1], 22.4% in test [2], 33.3% in test [3] and 11.8% in test [4].
Take `CC(C)(C)OC(=O)NCCCC[C@H](NC(=O)c1nc[nH]c1C(=O)N[C@@H](CCCCNC(=O)OC(C)(C)C)C(=O)OC(C)(C)C)C(=O)OC(C)(C)C`: the inhibition is -4.98% in test [1], -9.56% in test [2], -34.5% in test [3] and -3.49% in test [4].
Take `CN1CC(=O)N2C(c3cccc([N+](=O)[O-])c3)c3[nH]c4ccccc4c3C[C@H]2C1=O` (stereo partly drawn): the inhibition in test [1] is 36.1%; in test [2], 36.7% (active); in test [3], 26.9%; in test [4], 34.5% (active).
Turning to `COc1ccc(Cl)cc1Nc1nc(-c2sc(NC(=O)C(C)(C)C)nc2C)cs1`, the inhibition in test [1] was 15.2%; in test [2] it was 35.9% (active); in test [3], 14.5%; in test [4], 39.8% (active).
As to `CCOC(=O)c1c(C)n(C)c2ccc(OC)c(NC(=O)c3cccs3)c12`, the inhibition in test [1] is 22.9%; in test [2], 35.7% (active); in test [3], 41.6%; in test [4], 44.5% (active).
For `COc1ccc(-c2ncncc2-c2ccccc2)c(O)c1`, in that order: 27%, 17.1%, 35% and 14.7%.
Consider `O=C1CC(c2ccc3c(c2)OCO3)Sc2nc3ccccc3n21` (stereo not drawn), for which the inhibition is -6.28% in test [1], -34.8% in test [2], -110% in test [3] and -73.2% in test [4].
For `O=C(NC1CCCCCCC1)C1c2ccccc2C(=O)N1Cc1cccs1` (stereo not drawn), the inhibition is 5.02% in test [1], 14.6% in test [2], 4.81% in test [3] and 9.14% in test [4].
Turning to `CCN(CC)c1ccc(/C=N/NC(=O)CCC(=O)NCc2ccccc2)c(O)c1`, the inhibition was 22.7% in test [1], 21.6% in test [2], 12.5% in test [3] and 28.9% (active) in test [4].
As to `O=C(Nc1ccc(N2CCN(C(=O)c3ccccc3F)CC2)cc1)c1cncc(Br)c1`, the inhibition in test [1] is 64.7% (active); in test [2] it was 37.8% (active); in test [3] it was 34.5%; in test [4], 48% (active).
As for `CC(=O)NC(c1cc(Cl)c2cccnc2c1O)C(C)C` (stereo not drawn), the inhibition in test [1] is 31.1%; in test [2], 23.5%; in test [3] it was 38.5%; in test [4], 20%.
With `COc1cccc(/C=N/NC(=O)C(=O)Nc2ccccc2OC(F)(F)C(F)F)c1O`, the inhibition was 36.3% in test [1], 38% (active) in test [2], 33.3% in test [3] and 23.4% in test [4].
For `CC(C)(C)OC(=O)NCC(=O)Oc1cc2oc(=O)cc(-c3ccccc3)c2cc1Cl`, in that order: 21.9%, 15.7%, 21.3% and 15.3%.
In the case of `O=C(N/N=C/c1c(O)ccc2ccccc12)c1cccc(C(F)(F)F)c1`, the inhibition in test [1] is 82.3% (active); in test [2], 78.6% (active); in test [3] it was 60.8% (active); in test [4], 77.4% (active).
The matching figures for `COc1ccc2c(c1OC)C(=O)N1c3ccccc3C(=O)N(c3ccc(F)cc3)C21` (stereo not drawn): 7.69%, 4.54%, -3.13% and 3.89%.
